In PubChem BioAssay AID504937 (National Center for Advancing Translational Sciences (NCATS), 2011):
About 20 (0.006%) of roughly 340,000 compounds were called active. Calls follow the shape of the dose curve; as a rule, active = well fitted inhibition curve with a large enough effect; inconclusive = small, poorly fitted or top-dose-only effect; inactive = no such curve, though single readings can be large or run the other way. This excerpt belongs to a sample that is enriched for actives.

What follows are compounds tested against Sphingomyelin phosphodiesterase (Homo sapiens) (UniProt P17405) (assay: Inhibitors of Secretory Acid Sphingomyelinase (S-ASM): qHTS). Details: placental ASM, HMU-PC fluorogenic substrate, 60 min; series mostly up to 57.5 µM.
Text: Atherosclerosis is the underlying process for cardiovascular disease and thus is a major contributor to disease burden in the population. […] Thus, selective small molecule inhibitors of S-ASM should block LDL modification and reduce aortic LDL retention and may serve as new agents for the treatment of atherosclerosis. In a collaboration between National Heart, Lung, and Blood Institute and the NCGC a high-throughput amenable screen was developed to identify potent and selective small molecule inhibitors of S-ASM. This enzymatic, fluorescent screen uses an ASM enzyme preparation derived from human placenta and was tested against the NIH Molecular Libraries Small Molecule Repository (MLSMR). NIH Chemical Genomics Center [NCGC] NIH Molecular Libraries Probe Centers Network [MLPCN] MLPCN Grant: MH093173-01 Assay Submitter (PI): Alan Remaley, National Heart, Lung, and Blood Institute and Wei Zhen, NIH Chemical Genomics Center
Two microliters of ASM enzyme (1:150 dilution from stock) are dispensed in 1536-well plate. 23 nL of compound and control are pinned into assay plate using the Kalypsys pintool. The plates are then incubated for 10 minutes at ambient room temperature. Then, 2 uL of the flurogenic substrate, HMU-PC0, (9 uM final) are added to the plate. An incubation for 60 minutes takes place at 37 masculineC. After that, 4 uL of stop solution is added to raise the pH to 10 to end the kinetic reaction. Plate is read on ViewLux, with detection set at Ex = 386 (10) nm and Em = 447 (10) nm.

Sequence of Sphingomyelin phosphodiesterase (Homo sapiens) (P17405 47-631 limits assumed): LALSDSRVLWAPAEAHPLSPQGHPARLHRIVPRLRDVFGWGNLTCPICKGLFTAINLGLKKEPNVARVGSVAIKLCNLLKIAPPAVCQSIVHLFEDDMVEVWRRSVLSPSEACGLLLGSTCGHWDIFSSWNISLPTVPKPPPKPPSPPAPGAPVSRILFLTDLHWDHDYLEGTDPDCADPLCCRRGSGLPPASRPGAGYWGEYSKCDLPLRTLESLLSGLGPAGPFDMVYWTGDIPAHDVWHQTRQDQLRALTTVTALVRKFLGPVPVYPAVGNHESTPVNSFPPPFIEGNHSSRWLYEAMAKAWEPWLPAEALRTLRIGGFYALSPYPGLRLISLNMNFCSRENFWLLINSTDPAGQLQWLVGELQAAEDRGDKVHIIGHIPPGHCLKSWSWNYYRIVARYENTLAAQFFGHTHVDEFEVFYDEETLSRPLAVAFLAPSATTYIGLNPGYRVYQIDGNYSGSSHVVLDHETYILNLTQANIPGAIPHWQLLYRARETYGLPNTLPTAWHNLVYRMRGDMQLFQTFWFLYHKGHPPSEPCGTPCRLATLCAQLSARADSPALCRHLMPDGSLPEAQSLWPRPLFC

Potency, inactive:
CN(C)CCCNC(=O)c1cc(C(=O)Cc2ccc(Cl)cc2)c[nH]1
FC(F)(F)c1ccc2c3n(nc2c1)CCN=C3c1ccc(Cl)cc1
COCCn1c(SCC(=O)Nc2nc(C)cs2)nnc1C(C)C
O=C1CC[C@@H]2CC3(C[C@@H]4CCN1[C@H]24)Nc1cc([N+](=O)[O-])ccc1NC3=NC1CCCCC1 (some centres undefined)
COC(=O)c1ccc(Nc2ncnc3sccc23)cc1
COc1cccc(C(=O)CC(=O)C(=O)Nc2ccc([N+](=O)[O-])cc2C)c1
O=C(OCc1cc(Cl)ccc1OC(F)F)c1cccnc1
COc1cccc(NC(=O)N2CCC(NC(=O)C(Cc3cccc(C)c3)NC(C)=O)CC2)c1 (centres undefined)
CC(=O)OCC1(O)CC23CCC4c5ccoc5CCC4(C)C2CCC1C3 (centres undefined)
CS(=O)(=O)N1CCc2cc(C(=O)Nc3ccccc3Br)ccc21
Cc1[nH]c2ccccc2c1SCC(=O)Nc1nccs1
Cc1ccc(S(=O)(=O)N2CCC(C(=O)OCC(=O)N3CC(=O)Nc4ccccc43)CC2)cc1
Cc1c(NC(=O)CN(C)CC(=O)Nc2ccc(F)c(F)c2F)c(=O)n(-c2ccccc2)n1C
COC(=O)c1c(C(=O)OC)c2n(c1C)CCS2
Cc1ccc(S(=O)(=O)c2c[nH]c3ccc(C)cc3c2=O)cc1
CCOc1ccc(NC(=O)CN(C)CC(=O)Nc2cccc(Cl)c2C)cc1OCC
CS(=O)(=O)N1CCN(CC(=O)NC2CCCC2)CC1
Cc1cccc(NC(=S)N(CCN(C)C)C(C)c2ccco2)c1 (centres undefined)
Cc1cc(C)nc(SC2CCCCC2NS(=O)(=O)c2ccc(Cl)cc2)n1 (centres undefined)
Cc1cccc(OC(C)C(=O)N2CCc3ccccc3C2)c1 (centres undefined)
N#C[C@]1(S(=O)(=O)c2ccccc2)C[C@@H]2ON=C(c3cccc(Br)c3)[C@@H]2C1
CC1(C)CC(=O)C=C(NCCN2CCNCC2)C1
O=C(NCc1cccs1)C(=O)NCC1OCCCN1S(=O)(=O)c1ccc(F)cc1 (centres undefined)
O=C(COC(=O)c1ccc(F)c(S(=O)(=O)N2CCOCC2)c1)NCc1ccc2c(c1)OCO2
Cc1cc(NC(=O)CSc2nc(=O)cc(N)n2-c2ccc(F)cc2)no1
COc1ccccc1CCNC(=O)CSc1nnc2ccc(-c3cccnc3)nn12
CC(=O)NNC(=O)c1csc(Cc2c(Cl)sc3ccc(Cl)cc23)n1
CC(C(=O)NC1CCCC1)N(c1ccc(Oc2ccccc2)cc1)S(C)(=O)=O (centres undefined)
Cc1cc(C)n(-c2nnc(C)n2NC(=O)c2cccc(Cl)c2)n1
Cc1cc(C)c(S(=O)(=O)c2cc(F)ccc2C)c(=O)[nH]1
COCCNC(=O)CSc1nc2sccc2c(=O)n1-c1ccccc1
CCc1noc(C)c1C(=O)N1CCCC(N2CCN(c3ccc(F)cc3)CC2)C1 (centres undefined)
COc1ccccc1NC(=O)CCC(=O)N1CC(C)Oc2ccc(C)cc21 (centres undefined)
CC(C)[C@H](NC(=O)Nc1ccc(S(N)(=O)=O)cc1)C(=O)O
